Among the data in ChEMBL document CHEMBL4513141, “CO-ADD screening of NIH (USA) - Clinical Collection” (2021) are Inhibition values, retold here.

Entries with a potency or affinity are not part of this list.

The subject of the assay is Staphylococcus aureus. The settings on record: Concentration 20 uM; ASSAY_TEST Inhibition of Bacterial Growth; detection method Absorption (OD600); MEDIA CAMHB; plate type 384well; NBS; CORNING #3640; time 18 hr.
`CC[C@H]1OC(=O)[C@H](C)C(=O)[C@H](C)[C@@H](O[C@@H]2O[C@H](C)C[C@H](N(C)C)[C@H]2O)[C@](C)(OC)C[C@@H](C)C(=O)[C@H](C)[C@@H]2N(CCCCn3cnc(-c4cccnc4)c3)C(=O)O[C@@]21C`: the Inhibition came out at 4.38%.
Under `CC(CCc1ccccc1)NCC(O)c1ccc(O)c(C(N)=O)c1.Cl` (configuration not stated) [LABETALOL HYDROCHLORIDE] stands 13.4%.
Turning to `CC(C)(C)NC(=O)[C@H]1CC[C@H]2[C@@H]3CC[C@H]4NC(=O)C=C[C@]4(C)[C@H]3CC[C@]12C` [FINASTERIDE], the Inhibition is reported as -0.3%.
Under `CC[C@]1(O)C[C@@H]2CN(CCc3c([nH]c4ccccc34)[C@@](C(=O)OC)(c3cc4c(cc3OC)N(C)[C@H]3[C@@](O)(C(N)=O)[C@H](O)[C@]5(CC)C=CCN6CC[C@]43[C@@H]65)C2)C1.O=S(=O)(O)O` [VINDESINE SULFATE] stands 2.71%.
On to `Cc1onc(-c2ccccc2)c1-c1ccc(S(N)(=O)=O)cc1` [VALDECOXIB], for which the Inhibition is reported as 10.74%.
On to `C[C@]12C=CC(=O)C=C1CC[C@@H]1[C@@H]2[C@@H](O)C[C@@]2(C)[C@H]1CC[C@]2(O)C(=O)COC(=O)CCC(=O)[O-].[Na+]` [PREDNISOLONE SODIUM SUCCINATE], for which the Inhibition is recorded as 5.71%.
As for `COc1cc(N)c(Cl)cc1C(=O)N[C@@H]1CCN(CCCOc2ccc(F)cc2)C[C@@H]1OC.O` [(R,S)-CISAPRIDE MONOHYDRATE], the Inhibition amounted to 10.08%.
